Test results taken from PubChem BioAssay (NCI).
Compounds without any hit were thinned out: in the full panel of roughly 79,000, 15% have a hit. Rule as the data show it: active = growth inhibition above about 70%; inactive = the rest.

Columns and labels:
[1] = NCI Yeast Anticancer Drug Screen. Data for the rad50 strain (AID 155);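 also: 0% = growth of vehicle-only cultures of the same strain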; details: S. cerevisiae rad50 strain growth inhibition; at 50.0 µM; stronger effect = higher value
Method in brief: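 Compounds were tested on a yeast strain with an engineered DNA damage repair alteration; the reported value is growth inhibition normalised to vehicle treatment.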

[2] = NCI Yeast Anticancer Drug Screen. Data for the mec2-1 strain (AID 157); details: S. cerevisiae mec2-1 strain, at 50.0 µM, stronger effect = higher value
Method in brief: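 Compounds were applied to mec2-1 yeast cells. Their growth was then compared with that of vehicle-treated cultures to give growth inhibition.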

[3] = NCI Yeast Anticancer Drug Screen. Data for the sgs1 mgt1 strain (AID 161);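 also: 0% = growth of cultures given vehicle only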; details: S. cerevisiae sgs1 mgt1 strain, at 50.0 µM, stronger effect = higher value
Method in brief: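 Percent growth inhibition was derived by comparing compound-exposed mutant yeast with vehicle-exposed cultures. The strain carries alterations in DNA damage repair.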

[4] = NCI Yeast Anticancer Drug Screen. Data for the cln2 rad14 strain (AID 165);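 also: 0% = growth equal to vehicle treated cultures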; details: S. cerevisiae cln2 rad14 strain, at 50.0 µM, stronger effect = higher value
Method in brief: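 Strain: cln2 rad14 yeast, altered in cell cycle control and DNA damage repair. Read-out: growth inhibition vs vehicle.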

[5] = NCI Yeast Anticancer Drug Screen. Data for the bub3 strain (AID 167); details: S. cerevisiae bub3 mutant strain, at 50.0 µM, stronger effect = higher value
Method in brief: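 Growth of a checkpoint-deficient yeast mutant is measured after compound exposure. Values represent inhibition relative to vehicle.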

[6] = NCI Yeast Anticancer Drug Screen. Data for the mlh1 rad18 strain (AID 175); details: S. cerevisiae mlh1 rad18 strain growth inhibition; at 50.0 µM; stronger effect = higher value
Method in brief: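 A repair-deficient yeast strain is exposed to test compound, and growth is scored relative to vehicle-treated controls.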

Measured: growth inhibition

CC(C(O)C(F)(F)F)[N+](C)(C)C (stereo unspecified)
inactive: [1] 34.8% | [2] 5.85% | [3] 1.8% | [4] -13.8% | [5] 10.1% | [6] 28%

COc1ccc([N+](=O)[O-])c2c1CONC2(C)C(=O)O (stereo unspecified)
inactive: [1] 8.95% | [2] 16.2% | [3] 8.2% | [4] -4.95% | [5] 3.75% | [6] 16.2%

O=C1/C(=C/c2ccc(O)cc2)CCC1CNc1ccc(Cl)cc1 (stereo unspecified)
inactive: [1] 14.8% | [2] 12.6% | [3] -2.6% | [4] 18.1% | [5] 5.55% | [6] 39.9%

O=C(O)CCc1ccc(O)c(O)c1
inactive: [1] 19.6% | [2] 2.5% | [3] 11.8% | [4] 13.3% | [5] 2.8% | [6] -21.8%

CC(C)C(O)C(C)(C)C(O)C#N (stereo unspecified)
inactive: [1] 18.1% | [2] -1.2% | [3] -0.1% | [4] -2.45% | [5] 0.4% | [6] 7.7%

COC(=O)C1(CC(=O)c2ccncc2)NC(=S)NC(=O)C1C#N (stereo unspecified)
inactive: [1] 2% | [2] -11.8% | [3] -19.1% | [4] -22.4% | [5] -22.8% | [6] -5.75%

Cc1ccc(Cl)cc1NS(=O)(=O)c1ccccc1
inactive: [1] -4.35% | [2] -31.1% | [3] -2.8% | [4] -14.3% | [5] -22.8% | [6] 5.55%

NC(CSS(=O)(=O)O)=NCCCCC1CCCCC1
inactive: [1] -6.3% | [2] -2.75% | [3] 7.35% | [4] -6.25% | [5] 0.1% | [6] 16.4%

NNc1ncnc2c1ncn2Cc1ccccc1
inactive: [1] 1.65% | [2] -3.1% | [3] 1.75% | [4] -2.05% | [5] -22.6% | [6] -14.4%

CCCCCCCCCCCCCCCC(=O)O
inactive: [1] -12.9% | [2] -34.1% | [3] -18.9% | [4] -2.9% | [5] -29.8% | [6] -34.9%

NNC(=O)C(=O)O
inactive: [1] 14.4% | [2] -2.95% | [3] 20.2% | [4] -15% | [5] 15.3% | [6] 14.8%

Cn1c(=O)[nH]c2c(-c3ccccc3)n[nH]c2c1=O
inactive: [1] 11.3% | [2] -1.65% | [3] 3.5% | [4] -45.5% | [5] 1.4% | [6] 4.3%

COc1cc2c(C)cc(=O)oc2c(OCC(O)CN2CCCC2)c1OC (stereo unspecified)
inactive: [1] -0.75% | [2] 14% | [3] -5.75% | [4] 1.35% | [5] -4.35% | [6] -5.25%

CN(C)c1ccc(-c2c(C#N)c(O)n(NS(=O)(=O)c3ccccc3)c(=O)c2C#N)cc1
inactive: [1] -28.9% | [2] -10.7% | [3] -14.2% | [4] 13.9% | [5] -21.4% | [6] -14.2%

N#Cc1nc(CC(=O)c2ccc(Cl)c(Cl)c2)c(CC(=O)c2ccc(Cl)c(Cl)c2)nc1C#N
inactive: [1] 12.1% | [2] 10.4% | [3] 9.2% | [4] 31.4% | [5] 27.6% | [6] 20.2%

COC(=O)c1ccc(OCc2ccc3nc(OC)c(OC)nc3c2)cc1
inactive: [1] -32.1% | [2] -30.4% | [3] -50.1% | [4] 7.35% | [5] -28.9% | [6] -37%

O=[N+]([O-])c1cc(C(F)(F)F)ccc1Cl
inactive: [1] -11.2% | [2] 10.3% | [3] -5.85% | [4] 31.3% | [5] -12.9% | [6] -27.8%

Cc1[nH]c(=O)c2ccccc2c1O
inactive: [1] 10.6% | [2] -8.15% | [3] -3.7% | [4] 6.35% | [5] -17.2% | [6] -1.35%

Nc1ncnc(N)c1NC(=O)c1ccc(CCc2ccccc2)c(Cl)c1
inactive: [1] -3.9% | [2] 37.1% | [3] 21.6% | [4] -14.2% | [5] 4.1% | [6] -4.35%

CC(CS(C)(=O)=O)S(=O)(=O)O (stereo unspecified)
inactive: [1] -6.25% | [2] -20.4% | [3] -1.35% | [4] -0.3% | [5] -14.7% | [6] -5.85%

COc1ccccc1-c1nc2ccccc2c(=O)[nH]1
inactive: [1] 12.8% | [2] -25.9% | [3] -14.1% | [4] 8.5% | [5] 6.4% | [6] 2.25%

Cc1ccc(-c2c(C#N)c(S)n(NS(=O)(=O)c3ccc(C)cc3)c(=O)c2C#N)cc1
inactive: [1] 46.1% | [2] 57.3% | [3] 59.9% | [4] 28.6% | [5] 39.6% | [6] 59.9%

c1cc(CNCCN2CCNCC2)ccn1
inactive: [1] 7.45% | [2] -34.2% | [3] -3.7% | [4] -1.9% | [5] -48.9% | [6] 16.8%

COC(=O)c1cc(C(=O)OC)c(C/C(=N/Nc2ccc([N+](=O)[O-])cc2[N+](=O)[O-])C(=O)Nc2cccc(C(F)(F)F)c2)nc1C/C(=N/Nc1ccc([N+](=O)[O-])cc1[N+](=O)[O-])C(=O)Nc1cccc(C(F)(F)F)c1
inactive: [1] 57% | [2] -5.95% | [3] 1.15% | [4] 25.4% | [5] 37.9% | [6] 59.8%

O=C(OC(c1ccc(Cl)cc1)c1ccc(Cl)cc1)C(c1ccc(Cl)cc1)c1ccc(Cl)cc1
inactive: [1] 15.5% | [2] 10.4% | [3] 14.8% | [4] -13.5% | [5] -3.35% | [6] 30.7%

Cc1ccccc1N=C(N)Nc1ccccc1C
inactive: [1] -25.5% | [2] -29.9% | [3] -44.3% | [4] 5.7% | [5] -38.7% | [6] -52.4%

NC(Cc1ccc(O)c(O)c1)P(=O)(O)O (stereo unspecified)
inactive: [1] -72.8% | [2] -38% | [3] -35.7% | [4] -5.75% | [5] -0.1% | [6] -27.8%

CC1OC(=O)/C(=C\N(C)C)C1=O (stereo unspecified)
inactive: [1] 1.25% | [2] 9% | [3] 13.2% | [4] 42.5% | [5] 7.75% | [6] 8.6%

CNC(=O)OCc1c(C)oc(-c2ccc(Cl)c(Cl)c2)c1COC(=O)NC
inactive: [1] 47.5% | [2] -7.15% | [3] 34.5% | [4] 24.1% | [5] 12.3% | [6] 14.4%

NC(N)=NC(N)=Nc1ccccc1
inactive: [1] -15.9% | [2] 14.8% | [3] -1.8% | [4] -5.9% | [5] 1.15% | [6] 11.6%

O=C(O)CCC(=O)NNC(=O)CCC(=O)O
inactive: [1] 16.2% | [2] -2.45% | [3] 4.15% | [4] -8.45% | [5] 14.3% | [6] -22.4%

CC1=NN(C)C(=O)C1
inactive: [1] 1.45% | [2] 3.3% | [3] 1.9% | [4] -0.4% | [5] -3.05% | [6] 9.25%

CCCCC(=O)CCCCCCCCC(=O)CCCC
inactive: [1] 0.7% | [2] -8.65% | [3] -19.8% | [4] -31.2% | [5] -4% | [6] -19.8%

COC(=O)C1=CN=C(C(=O)OC)NN1
inactive: [1] 13.9% | [2] 0.25% | [3] -8.6% | [4] 15.8% | [5] -4.45% | [6] 3.15%

O=C1CC2(C(=O)N1CN1CCOCC1)c1ccccc1-c1ccccc12
inactive: [1] -7.55% | [2] -4.5% | [3] 15.6% | [4] 3.7% | [5] 4.05% | [6] -11.1%

CCOC(=O)Nc1ccc(C2SCCN2C(=O)Nc2ccc(Cl)cc2)cc1 (stereo unspecified)
inactive: [1] -9.5% | [2] -14.3% | [3] -9.45% | [4] -5.65% | [5] -7.7% | [6] -11.3%
